Most compounds without a hit are left out; they make up all but 15% or so of the library.
RORg inh: ROR gamma (mouse) transcription inhibition; AID 2551; 5.4% of 310,000 active; P51450; Potency, µM (series often up to 53.6 µM), inactives show at the highest dose activity change, negative = inhibition, hits mostly inhibitors; Drosophila S2 Gal4-RORgamma UAS-luciferase reporter, 20 h; further: nearly all actives have a fitted effect of over 60% in size
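ROR gamma transcriptional activity was tracked as Gal4-UAS luciferase output in stably transfected Drosophila Schneider cells, with compound added 1 hr before 700 uM copper sulfate induction and a 20 hr ambient-temperature incubation.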
ELG1 DNA repair: blocks ELG1-dependent DNA repair in HEK293T cells; HEK293T ELG1-luciferase reporter, luminescence, 16 h; DNA damage induced by 5-fluorouridine; AID 504467; 2.3% of 330,000 active; Potency, µM (top dose mostly 46.1 µM), for the others: at the highest dose activity change, negative = inhibition, hits mostly inhibitors; further: nearly all actives have a fitted effect of over 55% in size
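Overnight (16 hr) co-exposure of 2,000 cells/well to 5-fluorouridine and compound at 37 °C preceded detection. Luciferase was quantified via ONE-Glo luminescence; loss of signal denotes inhibition.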
TDP1 cell CPT: DT40-hTDP1 cell growth loss with CPT; chicken DT40 Tdp1-/-;hTDP1 cells + 20 nM CPT, ATP luminescence, 48 h; Potency, µM (series often up to 46.2 µM), for the others: at the highest dose activity change, negative = growth inhibition, actives largely listed as inhibitors; 12% of 420,000 active; further: nearly all actives have a fitted effect of over 55% in size
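Chicken DT40 Tdp1-/- cells complemented with human TDP1, 400 cells/well, exposed to compounds plus 20 nM camptothecin for at least 48 h at 37 C; viability read as ATP content by CellTiter-Glo luminescence.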
ALOX12 inh: blocks human arachidonate 12S-lipoxygenase. P18054. purified 12hLO, xylenol orange hydroperoxide absorbance. Potency, µM (highest dose often 108 µM), for the others: at the top dose activity change, negative = inhibition, hits mostly inhibitors. 1.1% of 580,000 active
Target sequence (P18054 whole entry, looked up): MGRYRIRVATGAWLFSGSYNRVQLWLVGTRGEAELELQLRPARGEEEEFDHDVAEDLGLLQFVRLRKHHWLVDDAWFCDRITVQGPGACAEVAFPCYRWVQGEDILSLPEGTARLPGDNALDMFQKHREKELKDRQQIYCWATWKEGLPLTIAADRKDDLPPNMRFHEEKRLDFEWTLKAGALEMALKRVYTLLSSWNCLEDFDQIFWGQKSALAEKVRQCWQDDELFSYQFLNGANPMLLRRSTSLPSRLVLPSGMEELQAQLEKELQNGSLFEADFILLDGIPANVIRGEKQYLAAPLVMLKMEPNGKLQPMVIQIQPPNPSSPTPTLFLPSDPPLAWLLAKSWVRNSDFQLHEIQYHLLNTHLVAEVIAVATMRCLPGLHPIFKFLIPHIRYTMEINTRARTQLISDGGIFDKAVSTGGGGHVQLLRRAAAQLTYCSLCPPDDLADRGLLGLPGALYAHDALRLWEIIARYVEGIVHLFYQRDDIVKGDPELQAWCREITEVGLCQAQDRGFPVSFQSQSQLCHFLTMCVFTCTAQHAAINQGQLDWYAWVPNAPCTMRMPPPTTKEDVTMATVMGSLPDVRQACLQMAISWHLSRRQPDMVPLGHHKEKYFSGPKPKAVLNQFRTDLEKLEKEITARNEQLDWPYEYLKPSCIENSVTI
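Purified human 12hLO at 150 nM in 25 mM Hepes, 0.01% Triton X-100, pH 7.0, preincubated 15 min at room temperature with compound. Reaction started with 40 uM arachidonic acid, 30 min at room temperature. Hydroperoxide measured by Fe-xylenol orange, 573/405 nm absorbance ratio.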
DT40 TDP1 no CPT: qHTS for Inhibitors of human tyrosyl-DNA phosphodiesterase 1 (TDP1): qHTS in cells in absence of CPT; DT40 Tdp1-/- hTDP1 cells, no CPT, ATP luminescence, 48 h; 15% of 420,000 active; Potency, µM (titrated, usually from 46.2 µM), for inactives: at the highest dose activity change, negative = growth inhibition, actives largely listed as inhibitors; further: nearly all actives have a fitted effect of over 55% in size
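Chicken DT40 Tdp1-/- cells complemented with human TDP1, screened without camptothecin (DMSO vehicle only), 400 cells/well. Compounds pin-transferred, cells incubated at 37 °C for at least 48 hr. Growth read as ATP-dependent luminescence (CellTiter-Glo, 30 min at RT).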
Gal4-VP16 FLuc: Gal4-VP16 reporter inhibition counter-screen. 3.5% of 310,000 active. Potency, µM (top dose mostly 53.6 µM), for the others: at the top dose activity, negative = inhibition, actives largely listed as inhibitors. AID 2546. Drosophila S2 Gal4-VP16 UAS-luciferase, luminescence, 20 h;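 further: Gal4-VP16 expression switched on by copper sulfate through the metallothionein promoter; nearly all actives have a fitted effect of over 50% in size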
* hit, by the source's call; ? = inconclusive; / = not tested or not shown; ! = not confirmed by another sample; [ ] = dose if it differs, or a comment. The call rests on the fitted dose curve; in most records, active means well fitted curve in the direction sought with a large enough effect; inconclusive means small, poorly fitted or top-dose-only effect, or another doubt; inactive means no such curve, though single readings can be large; an effect the other way counts as inactive or inconclusive. On the % scale 0 is the no-effect control and ±100 the full control effect; potency means the concentration at half of the fitted maximal effect.

SMILES | RORg inh | ELG1 DNA repair | TDP1 cell CPT | ALOX12 inh | DT40 TDP1 no CPT | Gal4-VP16 FLuc
COc1cc(OC)c(/C=C2\C(=O)Nc3ccccc32)c(OC)c1 | / | ? | 2.6µM* | -6% | 2.6µM* | /
COc1cccc(NP(=O)(Oc2ccccc2)Oc2ccccc2)c1 | ? | ? | 5.2µM* | -12% | 3.7µM* | -7%
COC[C@H]1C[C@@H](NC2CCOCC2)[C@H](O)[C@@H]1O | / | / | / | 31%[176 µM] | / | /
O=C(O)C1=NOC2CN(CC3CC3)CC12 (stereo unspecified) | / | / | / | 1%[12.5 µM] | / | /
C[C@H]1[C@H](OC(=O)CCC(=O)NCc2ccc(C(=O)O)cc2)O[C@@H]2O[C@@]3(C)CC[C@H]4[C@H](C)CC[C@@H]1C24OO3 | -5% | ? | 0.26µM* | / | 0.026µM* | 0%
CCCN1CC[C@@H](CO)N(C)c2nc(C)ccc2C1 | / | / | / | 93%[176 µM] | / | /
Cc1ccc(Cl)cc1Nc1nn2c(=O)c3ccc(C(=O)NCc4cccs4)cc3nc2s1 | / | / | 15µM* | ? | 16µM* | /
Cc1cccc(OCC(=O)N2[C@H]3CC[C@@H]2c2cnc(-c4ccccc4)nc2C3)c1 | / | / | / | 28% | / | /
Cc1nc(-c2ccccc2Br)cc([C@H]2CN3CC[C@H]2C[C@@H]3CNC(=O)Nc2ccccc2)n1 | / | / | / | 11µM* | / | /
C=CCCC[C@@H]1OC(=O)CNC(=O)C([C@@H](C)CC)NC(=O)[C@@H]2CCCN2C(=O)C([C@@H](C)CC)OC(=O)[C@H](Cc2ccccc2)N(C)C(=O)[C@H](C(C)C)NC(=O)C1(C)C (stereo partly specified) | / | / | 13µM* | -1% | 16µM* | /
CC1(C)CC[C@]2(C)CC[C@]3(C)C4C[C@@H]5OO[C@@]6(O5)C(CCCC6(C)C)[C@]4(C)CC[C@@]3(C)C2C1 (stereo partly specified) | / | / | 8.2µM* | / | 5.2µM* | /
COc1ccc(Nc2cc(C)c3cc(NC(=O)c4ccccc4Cl)ccc3n2)cc1 | / | / | 21µM* | -16% | 9.2µM* | /
N#Cc1ccc(-c2ccc(OC(=O)CSC(c3ccccc3)c3ccccc3)cc2)cc1 | / | / | / | -23% | / | /
O=C1NCN(c2ccccc2)C12CCN(C(c1cc3ccccc3o1)c1nnnn1-c1ccc3c(c1)OCCO3)CC2 (stereo unspecified) | / | / | 21µM* | ? | 23µM* | /
Cc1ccc(-c2nn(C)c(=O)c3ccccc23)cc1CNC(=O)/C=C/c1ccccc1 | 15% | 16µM* | -24% | 0% | ? | -11%
CCCCCOc1ccc(C)cc1CN(CCCl)CCCl | ? | ? | 16µM* | 0% | 16µM* | ?
CC(=O)Nc1ccc(-c2ccc(=O)n3c2[C@@H]2C[C@@H](CN(C(=O)c4cccs4)C2)C3)cc1 | / | / | / | 5%[176 µM] | / | /
FC(F)(F)c1ccc2c(c1)N(CCCN1CCN(CCCl)CC1)c1ccccc1S2 | -25% | -2% | 8.2µM* | ? | 8.2µM* | -8%
CN(C(=O)c1cn(Cc2ccccc2)c2ccccc12)C1CCS(=O)(=O)C1 (stereo unspecified) | / | / | / | 16% | / | /
CCOc1ccc(CN2CCN(c3cccc(C)c3C)CC2)cc1 | / | / | / | -20% | / | /
S=C(Nc1ccccc1)Nc1cccc(Br)c1 | 11µM* | -2% | ? | ? | ? | 8%[10 µM]
CCc1ccc(CNCCc2c[nH]c3ccccc23)cc1 | -9% | -17% | ? | 0.89µM*! | 26µM* | 1%
Cc1ccc(CN2C[C@@H]3C(=O)N(C)C(=O)[C@@H]3C2)o1 | / | / | / | -6% | / | /
